Experiment [1] is described as follows: NCI Yeast Anticancer Drug Screen. Data for the rad50 strain (AID 155).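 Also: 0% = growth of vehicle-only cultures of the same strain.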 The settings on record: S. cerevisiae rad50 strain growth inhibition, stronger effect = higher value. In a few lines:
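Genetically altered yeast (DNA repair pathway); compound treatment; growth inhibition vs vehicle ctrl.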

Experiment [2] in a line: NCI Yeast Anticancer Drug Screen. Data for the mec2-1 strain (AID 157). To be noted: S. cerevisiae mec2-1 strain, stronger effect = higher value. In a few lines:
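Mutant yeast (mec2-1) grown with compound; growth inhibition relative to vehicle control reported.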

A short description of experiment [3]: NCI Yeast Anticancer Drug Screen. Data for the sgs1 mgt1 strain (AID 161).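 Also: 0% = growth of cultures given vehicle only.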 To be noted: S. cerevisiae sgs1 mgt1 strain, stronger effect = higher value. An outline of the steps:
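Percent growth inhibition was derived by comparing compound-exposed mutant yeast with vehicle-exposed cultures. The strain carries alterations in DNA damage repair.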

Experiment [4] is described as follows: NCI Yeast Anticancer Drug Screen. Data for the cln2 rad14 strain (AID 165).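 Also: 0% = growth equal to vehicle treated cultures.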 To be noted: S. cerevisiae cln2 rad14 strain, stronger effect = higher value. An outline of the steps:
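Readout is yeast growth inhibition versus vehicle-treated controls, using a strain with cln2 and rad14 alterations exposed to compound.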

A short description of experiment [5]: NCI Yeast Anticancer Drug Screen. Data for the bub3 strain (AID 167). The settings on record: S. cerevisiae bub3 mutant strain, stronger effect = higher value. In a few lines: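 Yeast carrying a defined mutation is treated with each compound, and growth is compared with that of vehicle-exposed cells to give inhibition.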
A short description of experiment [6]: NCI Yeast Anticancer Drug Screen. Data for the mlh1 rad18 strain (AID 175). The settings on record: S. cerevisiae mlh1 rad18 strain growth inhibition, stronger effect = higher value. In a few lines: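 Genetically defined yeast (DNA repair-deficient) exposed to compounds; growth inhibition determined relative to vehicle.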
Setting [7] is: at 5.0 µM (retest, dose inferred, filed as 0.5).
[8] abbreviates: at 50.0 µM (retest, dose inferred, filed as 5.0).

Experimental findings from PubChem BioAssay (NCI) are described below.

This is part of a sample that, as a whole, favours compounds with a hit. Of some 79,000 tested, about 15% had one in any assay. A number with no mark means an inactive call. Activity calls are given as the source filed them. Rule as the data show it: active = growth inhibition above about 70%; inactive = the rest.

Take `Cc1ccc(C)c(NC(=O)/C(=N\NC(N)=S)C(C#N)c2ccccc2)c1` (configuration not stated): the growth inhibition in experiment [1] (setting [7]) was 5%; in experiment [1] (setting [8]) it was 13%; in experiment [1] (at 50.0 µM) it was -14.3%; in experiment [2] (setting [7]) it was 6%; in experiment [2] (setting [8]) it was 6%; in experiment [2] (at 50.0 µM) it was 12.8%. Also, the growth inhibition in experiment [3] (setting [7]) was 2%; in experiment [3] (setting [8]) it was 12%; in experiment [3] (at 50.0 µM) it was 15.6%; in experiment [4] (setting [7]), -1%; in experiment [4] (setting [8]) it was -4%; in experiment [4] (at 50.0 µM), 28%. The growth inhibition was 10% in experiment [5] (setting [7]); 2% in experiment [5] (setting [8]); 5.75% in experiment [5] (at 50.0 µM); 1% in experiment [6] (setting [7]); 6% in experiment [6] (setting [8]); 69.2% in experiment [6] (at 50.0 µM).
Consider `COc1cc2c(oc(=O)c3cc(C)cc(OC)c32)c2c(C3OC(C)C(O)C(C)(O)C3O)ccc(O)c12` (configuration not stated), for which the growth inhibition in experiment [1] (setting [7]) was 80% (active); in experiment [1] (setting [8]), 96% (active); in experiment [1] (at 50.0 µM), 90.2% (active); in experiment [2] (setting [7]), 72% (active); in experiment [2] (setting [8]), 97% (active); in experiment [2] (at 50.0 µM), 89.3% (active). Besides, the growth inhibition in experiment [3] (setting [7]) was 79% (active); in experiment [3] (setting [8]), 96% (active); in experiment [3] (at 50.0 µM), 90.4% (active); in experiment [4] (setting [7]), 75% (active); in experiment [4] (setting [8]), 94% (active); in experiment [4] (at 50.0 µM) it was 90% (active). Moreover, the growth inhibition was 83% (active) in experiment [5] (setting [7]); 97% (active) in experiment [5] (setting [8]); 89.8% (active) in experiment [5] (at 50.0 µM); 90% (active) in experiment [6] (setting [7]); 96% (active) in experiment [6] (setting [8]); 88.8% (active) in experiment [6] (at 50.0 µM).
Consider `O=C1CC(c2ccccc2)c2c(ccc3ccccc23)O1` (configuration not stated), for which the growth inhibition is -1% in experiment [1] (setting [7]); 90% (active) in experiment [1] (setting [8]); 87% (active) in experiment [1] (at 50.0 µM); 1% in experiment [2] (setting [7]); 86% (active) in experiment [2] (setting [8]); 62.2% in experiment [2] (at 50.0 µM). In addition, the growth inhibition is -1% in experiment [3] (setting [7]); 86% (active) in experiment [3] (setting [8]); 75.2% (active) in experiment [3] (at 50.0 µM); 6% in experiment [4] (setting [7]); 77% (active) in experiment [4] (setting [8]); 45.5% in experiment [4] (at 50.0 µM). Also, the growth inhibition in experiment [5] (setting [7]) is 6%; in experiment [5] (setting [8]), 86% (active); in experiment [5] (at 50.0 µM), 72% (active); in experiment [6] (setting [7]), -1%; in experiment [6] (setting [8]), 88% (active); in experiment [6] (at 50.0 µM) it was 72.8% (active).
As for `CS(=O)(=O)OCCN(CCOS(C)(=O)=O)c1ccc(C=Nc2ccc3oc(=O)ccc3c2)cc1`, the growth inhibition in experiment [1] (setting [7]) is 32%; in experiment [1] (setting [8]) it was 97% (active); in experiment [1] (at 50.0 µM) it was 52.1%; in experiment [2] (setting [7]), 35%; in experiment [2] (setting [8]) it was 95% (active); in experiment [2] (at 50.0 µM) it was 77.1% (active). Besides, the growth inhibition in experiment [3] (setting [7]) was 22%; in experiment [3] (setting [8]) it was 86% (active); in experiment [3] (at 50.0 µM), 65.2%; in experiment [4] (setting [7]), 13%; in experiment [4] (setting [8]) it was 77% (active); in experiment [4] (at 50.0 µM) it was 22.4%. In addition, the growth inhibition in experiment [5] (setting [7]) is -4%; in experiment [5] (setting [8]), 14%; in experiment [5] (at 50.0 µM), 40.1%; in experiment [6] (setting [7]), 72% (active); in experiment [6] (setting [8]) it was 97% (active); in experiment [6] (at 50.0 µM) it was 88.7% (active).
With `O=[N+]([O-])c1cc([N+](=O)[O-])c2ccccc2c1O`, the growth inhibition in experiment [1] (setting [7]) is 17%; in experiment [1] (setting [8]), 90% (active); in experiment [1] (at 50.0 µM), 75% (active); in experiment [2] (setting [7]), 8%; in experiment [2] (setting [8]), 90% (active); in experiment [2] (at 50.0 µM), 65.1%. Moreover, the growth inhibition was 7% in experiment [3] (setting [7]); 89% (active) in experiment [3] (setting [8]); 88.8% (active) in experiment [3] (at 50.0 µM); -6% in experiment [4] (setting [7]); 48% in experiment [4] (setting [8]); 52% in experiment [4] (at 50.0 µM). Besides, the growth inhibition in experiment [5] (setting [7]) was 2%; in experiment [5] (setting [8]), 87% (active); in experiment [5] (at 50.0 µM) it was 61%; in experiment [6] (setting [7]), 9%; in experiment [6] (setting [8]) it was 92% (active); in experiment [6] (at 50.0 µM), 82.3% (active).
On to `CC(=O)O[C@@H]1CC(C)C2CC2C2=C(C(O)OC2O)[C@@H]1C(C)CCC=C(C)C` (some centres not stated), for which the growth inhibition is 19% in experiment [1] (setting [7]); 98% (active) in experiment [1] (setting [8]); 91.9% (active) in experiment [1] (at 50.0 µM); 92% (active) in experiment [2] (setting [7]); 99% (active) in experiment [2] (setting [8]); 93.7% (active) in experiment [2] (at 50.0 µM). Moreover, the growth inhibition in experiment [3] (setting [7]) is 25%; in experiment [3] (setting [8]), 98% (active); in experiment [3] (at 50.0 µM) it was 93% (active); in experiment [4] (setting [7]), 86% (active); in experiment [4] (setting [8]), 98% (active); in experiment [4] (at 50.0 µM), 90% (active). Moreover, the growth inhibition in experiment [5] (setting [7]) was 99% (active); in experiment [5] (setting [8]), 98% (active); in experiment [5] (at 50.0 µM) it was 92.4% (active); in experiment [6] (setting [7]), 78% (active); in experiment [6] (setting [8]) it was 98% (active); in experiment [6] (at 50.0 µM), 91.5% (active).
In the case of `CCCC[N-]CC(O)C[NH-].O=C(O)CC(=O)O.[Pt+2]` (configuration not stated), the growth inhibition in experiment [1] (setting [7]) is 2%; in experiment [1] (setting [8]) it was 6%; in experiment [1] (at 50.0 µM), 11.6%; in experiment [2] (setting [7]) it was -10%; in experiment [2] (setting [8]) it was -23%; in experiment [2] (at 50.0 µM), 23.2%. For the same compound, the growth inhibition in experiment [3] (setting [7]) is 1%; in experiment [3] (setting [8]), 6%; in experiment [3] (at 50.0 µM), 22.2%; in experiment [4] (setting [7]), 1%; in experiment [4] (setting [8]) it was 7%; in experiment [4] (at 50.0 µM), 80% (active). In addition, the growth inhibition was 3% in experiment [5] (setting [7]); 4% in experiment [5] (setting [8]); 0.55% in experiment [5] (at 50.0 µM); 0% in experiment [6] (setting [7]); -7% in experiment [6] (setting [8]); 29.9% in experiment [6] (at 50.0 µM).
For the compound `CNC(=O)N(C)/N=C/c1ccc([N+](=O)[O-])o1`, the growth inhibition in experiment [1] (setting [7]) is 15%; in experiment [1] (setting [8]), 67%; in experiment [1] (at 50.0 µM), 84.5% (active); in experiment [2] (setting [7]), 4%; in experiment [2] (setting [8]) it was 40%; in experiment [2] (at 50.0 µM), 50.5%. In addition, the growth inhibition in experiment [3] (setting [7]) was 14%; in experiment [3] (setting [8]), 78% (active); in experiment [3] (at 50.0 µM), 93.5% (active); in experiment [4] (setting [7]), 0%; in experiment [4] (setting [8]), 36%; in experiment [4] (at 50.0 µM), 54.6%. Besides, the growth inhibition in experiment [5] (setting [7]) is 17%; in experiment [5] (setting [8]), 55%; in experiment [5] (at 50.0 µM) it was 45.5%; in experiment [6] (setting [7]), 24%; in experiment [6] (setting [8]), 76% (active); in experiment [6] (at 50.0 µM), 91.8% (active).
As for `OCCc1cccc2ccc3ccccc3c12`, the growth inhibition was 0% in experiment [1] (setting [7]); 62% in experiment [1] (setting [8]); 85.9% (active) in experiment [1] (at 50.0 µM); -1% in experiment [2] (setting [7]); 55% in experiment [2] (setting [8]); 92.8% (active) in experiment [2] (at 50.0 µM). In addition, the growth inhibition in experiment [3] (setting [7]) is -4%; in experiment [3] (setting [8]) it was 59%; in experiment [3] (at 50.0 µM), 94.2% (active); in experiment [4] (setting [7]), -1%; in experiment [4] (setting [8]), 59%; in experiment [4] (at 50.0 µM), 88.2% (active). The growth inhibition in experiment [5] (setting [7]) is 1%; in experiment [5] (setting [8]) it was 66%; in experiment [5] (at 50.0 µM) it was 90.4% (active); in experiment [6] (setting [7]) it was 2%; in experiment [6] (setting [8]), 66%; in experiment [6] (at 50.0 µM), 91.8% (active).
